Test results from PubChem BioAssay (NCI).
This is part of a sample that, as a whole, favours compounds with a hit. Of some 83,000 tested, about 20% had one in any assay.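 Growth was measured after 48 h exposure to one concentration of compound in 96-well plates. Values under 10 count as active.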 Values without a mark were called inactive. Active and inactive are the calls of the source.

What was measured:
Assay in all cases: NCI-60 one-dose screen, 48 h (100 = growth as untreated, 0 = no growth, -100 = all killed)
Settings in all cases: 10 µM unless noted
HCT-15 colon = tested on: HCT-15 colon
HT29 colon = tested on: HT29 colon
SNB-75 CNS = tested on: SNB-75 CNS
SNB-19 CNS = tested on: SNB-19 CNS
U251 CNS = tested on: U251 CNS
PC-3 prostate = tested on: PC-3 prostate
SK-MEL-5 melanoma = tested on: SK-MEL-5 melanoma
UACC-62 melanoma = tested on: UACC-62 melanoma
LOX IMVI melanoma = tested on: LOX IMVI melanoma
SK-MEL-28 melanoma = tested on: SK-MEL-28 melanoma

Row | Compound | growth (HCT-15 colon) | growth (HT29 colon) | growth (SNB-75 CNS) | growth (SNB-19 CNS) | growth (U251 CNS) | growth (PC-3 prostate) | growth (SK-MEL-5 melanoma) | growth (UACC-62 melanoma) | growth (LOX IMVI melanoma) | growth (SK-MEL-28 melanoma)
1 | O=C(c1ccccc1)c1ccccc1-c1ccccc1 | 17.8% | -25.8% (active) | 3.14% (active) | 34.7% | 25.4% | 41.4% | 25% | 34.5% | 31.6% | 50.1%
2 | COc1ccc(C(=O)NCCNc2nccc(-c3c(-c4ccc(F)cc4)nc4sccn34)n2)cc1 | 36.6% | 14.6% | 50.9% | 61.9% | 55.4% | 49.5% | 38.1% | 47.4% | 43.3% | 76.7%
3 | C/C=C(/C)C(=O)OC1C=C(CO)C(=O)C(OC(=O)/C(C)=C\C)C1C(C)C (stereo not given) | -49.3% (active) | -65.6% (active) | -43.4% (active) | -54% (active) | -73.8% (active) | -54.1% (active) | -99.3% (active) | -84.7% (active) | -92.5% (active) | -92.6% (active)
4 | COc1ccc(OC)c(Cn2cc3c(c2-c2ccccc2)CCc2cnoc2-3)c1 | 45.5% | 30.4% | 55.9% | 65.5% | 53.4% | 41.1% | 40.2% | 48.1% | 61.6% | 65.9%
5 | N=c1c2c(=O)n3c(nc2nc2sc4ccc(Cl)cc4n12)-c1ccccc1Sc1ccccc1-3 | 13.6% | 26.8% | 18.6% | 30.5% | 24.7% | 11.2% | -2.17% (active) | -26% (active) | 24.2% | 29.3%
6 | COc1cc2c(/C=C3\C(=O)Nc4ccc(Br)cc43)c(Cl)n(C)c2cc1C | 6.8% (active) | 7.9% (active) | 31.6% | 24% | 10.2% | 11.8% | -3% (active) | 29.7% | 9.9% (active) | 55.6%
7 | COCn1c(C(=O)OC)cc2oc(/C=C3/SC(=S)N(N)C3=O)cc21 | 105% | 97.2% | 64.6% | 97.2% | 75.8% | 57.2% | 91.7% | 94% | 87.3% | 92.9%
8 | O=C1C(=O)c2ccccc2C(O)=C1CCCc1ccc(C2CCCC2)cc1 | 19.6% | 34.7% | 39.9% | 40.9% | 29.2% | 35.6% | 15.6% | 40.7% | 1.77% (active) | 53.1%
9 | CC1(C)NCCC[C@]2(C)[C@H]3CC=C4[C@@H]5C[C@](C)(COC(=O)c6ccccc6C(=O)O)CC[C@]5(C)CC[C@@]4(C)[C@]3(C)CC[C@@H]12 | 43.8% | 9.9% (active) | 74.7% | 68.9% | 41.1% | 43.1% | 77.5% | 88.2% | 54.4% | 93.4%
10 | COc1cc(CCNc2cnc3cc(N)cc(N)c3n2)cc(OC)c1 | 104% | 100% | 98.8% | 111% | 104% | 118% | 103% | 109% | 108% | 61%
11 | CCOC(=O)NNc1[nH]c(-c2ccc(OC)cc2)cc1C#N | 107% | 132% | 124% | 98.6% | 98.2% | 99% | 88.9% | 76.1% | 91.6% | 182%
12 | Oc1ccc2ccccc2c1/C=N\Nc1ccccn1 | 28.7% | 111% | -7.53% (active) | 27.8% | 21.3% | 45.1% | 13.3% | 0.907% (active) | -4.69% (active) | 38.9%
13 | CCC(C)CC(N)O (stereo not given) | 103% | 111% | 106% | 106% | 106% | 111% | 99.9% | 104% | 110% | 102%
14 | COc1ccc(C(=O)c2no[n+]([O-])c2C(=O)c2ccc(OC)cc2)cc1 | 20.1% | 10.1% | -99.3% (active) | 97.7% | 35.9% | -37.7% (active) | 85.5% | 78.9% | -69.2% (active) | 109%
15 | COC(=O)c1cc(Nc2ccc(O)c3c2C(=O)c2c([N+](=O)[O-])ccc(O)c2C3=O)cc(C(=O)OC)c1 | 16.3% | 36.5% | 59.1% | 76.9% | 74.8% | 70.9% | -49% (active) | 48.8% | 59.5% | 30.8%
16 | CC(C)(C)C(=O)CCCCCCCC/C=C/CCCC(O)c1ccco1 (stereo not given) | 118% | 107% | 101% | 109% | 105% | 102% | 107% | 95.2% | 102% | 106%
17 | O=C(O)/C(Br)=C/c1c[nH]c2ccc(Br)cc12 | 114% | 106% | 105% | 126% | 105% | 123% | 107% | 104% | 101% | 63.7%
18 | CCCC(=O)NNc1[nH]c(-c2ccc(OC)cc2)cc1C(=O)OCC | 100% | 110% | 122% | 108% | 104% | 106% | 111% | 99.6% | 103% | 120%
19 | CC[C@H](Nc1ncnc2nc[nH]c12)c1nc2cccc(NCc3ccc(C(=O)NO)o3)c2c(=O)n1-c1ccccc1 | 103% | 91.3% | 71.6% | 99.7% | 107% | 93.3% | 101% | 92.6% | 95.4% | 100%
20 | COc1ccc(/C(=C(\c2ccccc2)[N+](=O)[O-])c2ccc(OCCN3CCCC3)cc2)cc1 | 6.54% (active) | 9.77% (active) | 76% | 87.8% | 74.1% | 69.4% | -78.2% (active) | 38.4% | -20.1% (active) | -10.3% (active)
21 | CCOC(=O)NC1=NCC(C)(C)S1 | 104% | 91.3% | 91.2% | 98.1% | 101% | 93.6% | 98.3% | 93.6% | 94.4% | 99.9%
22 | COc1ccc2c(c1)/C(=C/c1c(-c3cc(OC)c(OC)c(OC)c3)nc3sccn13)C(=O)N2 | 99.5% | 108% | 78.3% | 97.1% | 96.3% | 85% | 81.8% | 92.5% | 98.3% | 98.8%
23 | CCCCCCCCCCCCCCCCNC(=O)Nc1ccc(C)c(NC(=O)NCCCCCCCCCCCCCCCC)c1 | 105% | 104% | 97% | 96.9% | 100% | 84.5% | 98.4% | 95.5% | 109% | 112%
24 | COc1ccccc1CNCCCN1C(=O)c2ccc3c4c(ccc(c24)C1=O)C(=O)N(CCCNCc1ccccc1OC)C3=O | -69.2% (active) | -59.5% (active) | -95.7% (active) | -68.8% (active) | -89.5% (active) | -59.9% (active) | -100% (active) | -72.5% (active) | -63.1% (active) | -90.6% (active)
25 | CCCCCCCCCCCCCCCCNC(=S)N/N=C/c1ccc(OC)cc1 | 108% | 102% | 113% | 99.8% | 97.9% | 88.5% | 99.9% | 93.2% | 108% | 109%
26 | COC(=O)/C=C1/CCCCC1(C)C(=O)OC (stereo not given) | 93.1% | 102% | 91.6% | 102% | 97.2% | 102% | 112% | 106% | 102% | 100%
27 | NC(N)=Nc1ccc(/C=C2\C=Cc3ccccc32)cc1 | 68% | 36.1% | 52.7% | 75.6% | 67.8% | 51.9% | 79.6% | 69% | 40% | 91.6%
